# Bioassay records: PubChem BioAssay, National Center for Advancing Translational Sciences (NCATS)
# KB-V1 cytotox: kills drug-selected multidrug resistant KB-V1 cells | KB-V1 MDR cells viability, CellTiter-Glo, 72 h | Potency, µM (highest dose often 46.1 µM), actives largely listed as cytotoxic | actives 3.4% (n = 400,000) | AID 1347076; further: on the % scale 0 is the no-effect control and ±100 the full control effect; nearly all actives have a fitted effect of over 60% in size
#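 In this primary screen, KB-V1 cells overexpressing P-gp are incubated with library compounds (lowest to highest concentration) for 72 h at 37 degrees C before a luminescent ATP viability read.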
# HT1080-NT tox: kills 2HG-producing HT-1080-NT fibrosarcoma cells; Potency, µM (top dose mostly 46.1 µM), for inactives: top-dose activity, negative = less viability, usual class: cytotoxic; actives 1.6% (n = 360,000); AID 686970; HT-1080-NT fibrosarcoma viability, CellTiter-Glo ATP luminescence, 48 h;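 further: NT is the 2HG producing partner of a matched IDH1 knockdown line; 0% = DMSO-treated cells and -100% = media-only wells without cells; nearly all actives have a fitted effect of over 55% in size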
#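 Compounds were tested in concentration-response format on HT-1080-NT cells for 48 hours at 37 degrees C. Cell viability came from CellTiter-Glo luminescence; curves were classified by r2, response magnitude and activity.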
# TGFb inhibitor: inhibitors of TGF-b signaling. Potency, µM (doses to about 46.1 µM), for inactives: at the highest dose activity, negative = inhibition, usual class: inhibitors. AID 588855. HepG2 CAGA-GFP TGF-b/SMAD3 reporter, GFP fluorescence, 18 h; TGF-beta stimulated, 500 pg/mL final. actives 1.2% (n = 410,000); further: on the % scale 0 is the no-effect control and ±100 the full control effect; nearly all actives have a fitted effect of over 65% in size
#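 Inhibition of TGF-beta-driven CAGA-GFP reporter expression in HEPG2 cells is measured by cellular GFP fluorescence after 18 h stimulation with 500 pg/mL recombinant TGF-beta in 1% FBS medium at 37 degrees C.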
# HepG2 tox: kills HepG2 cells in TGF-b inhibitor counter-screen. actives 0.76% (n = 410,000). Potency, µM (series often up to 46.1 µM), for the others: top-dose activity change, negative = cytotoxicity, actives largely listed as cytotoxic. HepG2 CAGA-GFP viability, ATP luminescence, 18 h
#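 HepG2 CAGA-GFP cells (1000/well, DMEM with 1% FBS) received compound, then TGF-beta at 500 pg/mL final, and were incubated 18 hours at 37 degrees C. Viability was read by CellTiter-Glo luminescence. Media-only wells were set as complete cell-killing and DMSO as no toxicity.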
# KB-3-1 tox: KB-3-1 parental cell cytotoxicity; KB-3-1 viability, CellTiter-Glo ATP luminescence, 72 h; Potency, µM (highest dose often 46.1 µM), most hits filed as cytotoxic; actives 1.4% (n = 400,000); AID 1347075; further: on the % scale 0 is the no-effect control and ±100 the full control effect; nearly all actives have a fitted effect of over 60% in size
#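 Using CellTiter-Glo luminescence, growth of non-resistant KB-3-1 adenocarcinoma cells is assessed 72 h after pin-tool compound addition at 37 °C. Normalized responses across the concentration series yield fitted curves.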
# HT1080 IDH1KD tx: kills HT-1080 cells with IDH1 knockdown. actives 2% (n = 360,000). HT-1080 IDH1 knockdown viability, ATP luminescence, 48 h. Potency, µM (highest dose often 46.1 µM), without a hit: at the highest dose activity, negative = toxicity, actives largely listed as cytotoxic;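 further: 0% = DMSO wells and -100% = cell-free medium wells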
#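 Using the IDH1-knockdown HT-1080 line run in the same batch and compound series as the NT line, viability after 48 h at 37 °C was determined by CellTiter-Glo luminescence and expressed as % activity.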
# * marks the source's active call; other numbers are inactive results; i = inactive; ? = inconclusive; / = not tested or not shown; ! = not confirmed by another sample; [ ] = remark or other dose. Rows were chosen to be rich in hits. Some 6.6% of all compounds tested hit in one or more screens of this group. The call rests on the fitted dose curve; in most records, active means well fitted curve in the direction sought with a large enough effect; inconclusive means small, poorly fitted or top-dose-only effect, or another doubt; inactive means no such curve, though single readings can be large; an effect the other way counts as inactive or inconclusive. Potency means the concentration at half of the fitted maximal effect.
SMILES,KB-V1 cytotox,HT1080-NT tox,TGFb inhibitor,HepG2 tox,KB-3-1 tox,HT1080 IDH1KD tx
O=S(=O)(c1ccc(F)cc1)N1CCN(c2nc(-c3cccc(Br)c3)nc3ccccc23)CC1,/,/,0%,-35%,/,/
Cc1ccc(-n2c(-c3ccccc3)c[n+]3c2CCc2ccccc2-3)c(C)c1,i,23µM*,?,-26%,4.6µM*,?
C[n+]1ccnc2ccccc21,10µM*,/,5µM*,-105%,4.1µM*,/
CCCCN1CCNC[C@H]1Cc1ccc(O)cc1,i,-17%,-6%,2%,i,-6%
Cc1ccc(CN(CC(O)COc2cccc3[nH]cc(C)c23)C(C)(C)C)cc1 (configuration not stated),i,?,?,13µM*,i,-17%
Cc1sc2ncnc(SCC(=O)c3cccs3)c2c1C,16µM*,-20%,-6%,-14%,?,-16%
COc1cc(CN2CCCCCC2)cc([N+](=O)[O-])c1O,i,0%,0%,14%,i,2%
Cc1ccc2c(C)c(C(=O)N(Cc3ccc(N(C)C)cc3)Cc3ccco3)oc2c1C,/,/,/,-21%,/,/
Cc1ccc(Cn2nnc3c(=O)n(CC(=O)N4CCN(c5ccccc5)CC4)cnc32)cc1,5.2µM*,5%,?,-14%,i,-26%
Cc1ccccc1-n1c(CSC(=N)N)nc2ccccc2c1=O,i,9%,5%,-9%,i,3%
CC(C)C[C@H](NC(=O)c1[nH]cnc1C(=O)Nc1ccc(Cl)cc1)C(=O)OC(C)(C)C,?,?,?,-55%,?,?
CC(C)NC(=O)C1CCN(C(=O)c2cc3sccc3n2Cc2ccc(F)cc2)CC1,6.5µM*,-25%,-25%,-23%,18µM*,5%[9.24 µM]
CCOc1cc(CN2CCN(C(=O)c3cccc4ccccc34)CC2)ccc1OC,?,-10%,?,-16%,i,-6%
Cc1cc(/C=C2\SC(N)=NC2=O)c(C)n1-c1ccc(F)cc1,i,3%,-10%,13µM*,i,0%
O=c1c2ccccc2n(Cc2ccccc2Cl)c(=O)n1CCc1ccccc1,?,/,6%,-24%,i,/
CCn1c(SCC(=O)c2c[nH]c3ccccc23)nnc1-c1cccs1,?,?,9%,9%,16µM*,?
CCOc1ccc(S(=O)(=O)N2Cc3ccccc3CC2C(=O)Nc2ccc(NC(C)=O)cc2)cc1 (configuration not stated),i,/,-2%,-2%,i,/
CC(=O)N/C(=C\c1ccccc1)C(=O)OCC(=O)N(C)C1CCCCC1,16µM*,-5%,-19%,4%,i,2%
COc1cccc(NC(=O)C(=O)NCC(c2cccnc2)N2CCN(c3ccccc3)CC2)c1 (configuration not stated),i,/,6%,-22%,i,/
CCOC(=O)C1CCN(C(=O)c2ccc3c(=O)n4nc(Nc5ccccc5OC)sc4nc3c2)CC1,i,-14%,-4%,-12%,i,-11%
Cc1noc(C)c1COC(=O)c1cccc(S(=O)(=O)N2CCCCCC2)c1,?,-10%,0%,-6%,i,21µM*
COc1ccc(CC(N)c2csc(NC(=O)NCc3ccccc3)n2)cc1 (configuration not stated),i,?,-5%,-19%,i,18µM*
CCN(CC(=O)NCc1cccs1)C(=O)CCCOc1ccc(C(C)(C)C)cc1,21µM*,-1%,?,-30%,?,-6%
O=C(NCc1cccc(F)c1)c1ccc(CN2CC(=O)N3CCCCC3C2=O)cc1 (configuration not stated),i,/,-14%,-21%,i,/
Cc1ccc(C2CC(=O)c3cnc(N4CCN(c5ccccc5)CC4)nc3C2)cc1 (configuration not stated),5.2µM*,8%,-6%,18%,?,13%
SMILES,KB-V1 cytotox,HT1080-NT tox,TGFb inhibitor,HepG2 tox,KB-3-1 tox,HT1080 IDH1KD tx
CCCOc1ccc(C(=O)Nc2ccc(Cl)c(-c3nc4ncccc4o3)c2)cc1,i,/,5%,-8%,i,/
O=S(=O)(Nc1nc(-c2sccc2Cl)cs1)c1cc(Cl)ccc1Cl,i,-16%,11µM*,-92%,i,-28%
CC(C)(C)c1ccc(-c2cn(-c3ccc(Br)cc3)c3[n+]2CCCS3)cc1,i,23µM*,10µM*,-21%,?,8.2µM*
O=C1NC(=O)C(=Cc2ccccc2[N+](=O)[O-])S1,?,21µM*,-5%,-9%,?,?
CCOC(=O)C[C@H]1c2ccc(C(F)(F)F)cc2S(=O)(=O)N1Cc1ccccc1,?,0%,-4%,0%,i,5%
Cc1cc(C)n(-c2nc(C)c(C)c(=O)n2CC(=O)Nc2cccc([N+](=O)[O-])c2)n1,/,/,15%,3%,/,/
O=C(Nc1ccccc1)Nc1ccc2ncoc2c1,i,2%,1%,0.25µM*,i,0%
O=C(Cn1c(SCCOc2ccc(Cl)cc2)nc2ccccc21)N1CCCCC1,i,/,?,-18%,i,/
O=C(c1ccc2ncsc2c1)N1CCN(c2nc3ccccc3s2)CC1,7.3µM*,?,-26%,-7%,?,7%
Cc1cccc(C)c1NC(=O)c1sc(-n2nc(C)c(Cc3ccccc3)c2C)nc1C,/,/,-8%,0%,/,/
Cn1c(SCC(=O)N/N=C/c2ccc([N+](=O)[O-])s2)nnc1-c1ccccc1,?,21µM*,?,-75%,21µM*,16µM*
Cc1ccccc1NC(=O)Cn1nnc(C(=O)NCc2ccco2)c1N,?,?,8%,-6%,18µM*!,?
O=C1NC(c2cccc(OCc3ccccc3)c2)Nc2ccccc21 (configuration not stated),0.65µM*,?,?,1%,0.58µM*,0.58µM*
Nn1cnnc1N/N=C/c1cccc(Cl)c1Cl,i,?,?,i,i,18µM*
Cc1ccc(-n2[nH]c(C)c(/C=N/NC(=O)c3ccc(O)cc3O)c2=O)cc1,i,2.1µM*,-9%,-51%,i,10µM*
Cc1ccc(F)c(S(=O)(=O)NC(=O)C2(C)CCN2C(=O)CCc2ccccc2)c1 (configuration not stated),i,-5%,8%,-1%,i,-4%
CCc1ccc(OCCNc2cc(N3CCNC(C)C3)ccc2[N+](=O)[O-])cc1 (configuration not stated),i,?,?,11µM*,?,?
